Measured values published in PubChem BioAssay (Tox21).
Several values for one entry are separate records, joined by “and”; a condition that tells them apart may be missing. Identical values can stand only once. Results filed as inconclusive are left out. Some structures have more than one record in an assay (separate samples or runs), and their calls can disagree. Activity calls are given as the source filed them. Unless noted, the call rests on the fitted dose curve; in most records, active means well fitted curve in the direction sought with a large enough effect in the repeat runs; inconclusive means weak or mixed curves; inactive means no such curve, though single readings can be large; an effect the other way counts as inactive or inconclusive.

Assays:
[1] = qHTS assay to identify small molecule agonists of the peroxisome proliferator-activated receptor delta (PPARd) signaling pathway - cell viability counter screen (AID 743211); further: nearly all actives have a fitted effect of over 55% in size; further: potency means the concentration at half of the fitted maximal effect
In short: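 PPARd-bla HEK293H cells (UAS-beta-lactamase reporter) were treated with compounds for 17 h at 37 C. Viability was then read in the same wells by CellTiter-Glo luminescence after 30 min at room temperature.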

[2] = qHTS assay to identify small molecule antagonists of the peroxisome proliferator-activated receptor delta (PPARd) signaling pathway - cell viability counter screen (AID 743213); further: nearly all actives have a fitted effect of over 50% in size; further: potency means the concentration at half of the fitted maximal effect
In short: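 CellTiter-Glo was added to PPARd-bla HEK293H wells following 17 h compound treatment in the presence of 300 nM L165041. Luminescence was recorded after 30 min at room temperature.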

[3] = biological target: Peroxisome proliferator-activated receptor delta (Homo sapiens) (UniProt Q03181); assay: qHTS assay to identify small molecule agonists of the peroxisome proliferator-activated receptor delta (PPARd) signaling pathway (AID 743212; calls by dose curve)
In short: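 Read-out: beta-lactamase FRET fluorescence after 2 h room-temperature incubation with LiveBLAzer B/G substrate. Cells were HEK293H carrying a UAS-bla reporter for PPARd, treated at 37 C with DMSO-dissolved compounds.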

[4] = biological target: Peroxisome proliferator-activated receptor delta (Homo sapiens) (UniProt Q03181); assay: qHTS assay to identify small molecule antagonists of the peroxisome proliferator-activated receptor delta (PPARd) signaling pathway (AID 743215; active means well fitted inhibition curve with a large enough effect in the signal ratio in the repeat runs, not every such curve was filed as active; the % refers to the signal ratio;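 further: cells stimulated with agonist L165041 at 300 nM final during compound exposure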; further: potency means the concentration at half of the fitted maximal effect)
In short: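 Plated HEK293H PPARd-bla cells rested 5 h at 37 C and 5% CO2. Compound, then agonist L165041 at 300 nM final, was added; 17 h at 37 C followed. Substrate loading, 2 h room temperature, fluorescence measured.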

[5] = qHTS assay to identify small molecule antagonists of the farnesoid-X-receptor (FXR) signaling pathway - cell viability counter screen (AID 743221; active means well fitted cell-killing curve with a large enough effect in the repeat runs, not every such curve was filed as active; further: nearly all actives have a fitted effect of over 50% in size)
In short: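 FXR-UAS-bla HEK 293T cells were treated with test compounds plus chenodeoxycholic acid (50 uM final) for 16 h at 37 C. Cell viability in the same wells was then read as CellTiter-Glo luminescence after 30 min at room temperature.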

[6] = biological target: Vitamin D3 receptor (Homo sapiens) (UniProt P11473); assay: qHTS assay to identify small molecule agonists of the vitamin D receptor (VDR) signaling pathway (AID 743222; calls by dose curve)
In short: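 Fluorescence from cleaved LiveBLAzer B/G FRET substrate served as readout. VDR-bla cells had been treated 16 h at 37C with test compounds in DMSO, following a 4 h settling period, and substrate was loaded for 2 h at RT.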

[7] = biological target: Vitamin D3 receptor (Homo sapiens) (UniProt P11473); assay: qHTS assay to identify small molecule antagonists of the vitamin D receptor (VDR) signaling pathway (AID 743223; active means well fitted inhibition curve with a large enough effect in the signal ratio in the repeat runs, not every such curve was filed as active; the % refers to the signal ratio)
In short: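 VDR-bla cells were plated, incubated 4 h at 37C, then given compound and 1alpha,25-dihydroxyvitamin D3 (3 nM final). After 16 h at 37C, LiveBLAzer B/G FRET substrate was added for 2 h at room temperature and fluorescence read.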

[8] = biological target: Bile acid receptor (Homo sapiens) (UniProt Q96RI1); assay: qHTS assay to identify small molecule antagonists of the farnesoid-X-receptor (FXR) signaling pathway (AID 743217; active means well fitted inhibition curve with a large enough effect in the signal ratio in the repeat runs, not every such curve was filed as active; the % refers to the signal ratio; further: potency means the concentration at half of the fitted maximal effect)
In short: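 Screen of the Tox21 10K library in quantitative HTS format using FXR-UAS-bla HEK 293T reporter cells. Agonist chenodeoxycholic acid, 50 uM final, added with compounds; 16 h incubation at 37 °C; beta-lactamase FRET fluorescence measured.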

[9] = qHTS assay to identify small molecule agonists of the farnesoid-X-receptor (FXR) signaling pathway - cell viability counter screen (AID 743218); further: nearly all actives have a fitted effect of over 45% in size; further: potency means the concentration at half of the fitted maximal effect
In short: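 Viability of FXR-bla HEK 293T cells is measured by ATP-based CellTiter-Glo luminescence following 16 h compound treatment at 37 C and a prior 2 h room-temperature beta-lactamase substrate step.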

[10] = biological target: Bile acid receptor (Homo sapiens) (UniProt Q96RI1); assay: qHTS assay to identify small molecule agonists of the farnesoid-X-receptor (FXR) signaling pathway (AID 743220; active means well fitted activation curve with a large enough effect in the signal ratio in the repeat runs, not every such curve was filed as active; the % refers to the signal ratio)
In short: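 FXR-UAS-bla HEK 293T cells carrying a UAS-driven beta-lactamase reporter were plated for 5 h at 37C/5% CO2, then exposed to DMSO-dissolved Tox21 10K compounds for 16 h at 37C. A LiveBLAzer B/G FRET substrate was loaded for 2 h at room temperature before fluorescence reading.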

Measured: Potency

Chain of Bile acid receptor (Homo sapiens) (Q96RI1 whole entry, looked up): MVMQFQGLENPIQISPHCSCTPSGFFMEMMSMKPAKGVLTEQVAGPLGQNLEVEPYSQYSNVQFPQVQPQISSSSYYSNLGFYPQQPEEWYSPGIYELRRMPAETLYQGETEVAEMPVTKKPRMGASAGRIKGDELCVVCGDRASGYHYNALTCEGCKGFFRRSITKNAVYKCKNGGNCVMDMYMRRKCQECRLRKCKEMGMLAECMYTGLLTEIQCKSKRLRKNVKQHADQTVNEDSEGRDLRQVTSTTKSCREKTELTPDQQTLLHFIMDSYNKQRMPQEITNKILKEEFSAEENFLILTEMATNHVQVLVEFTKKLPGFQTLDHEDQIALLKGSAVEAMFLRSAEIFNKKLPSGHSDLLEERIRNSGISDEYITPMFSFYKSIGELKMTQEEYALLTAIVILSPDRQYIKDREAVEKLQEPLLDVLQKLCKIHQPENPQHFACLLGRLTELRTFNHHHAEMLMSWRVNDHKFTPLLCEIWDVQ
Chain of Vitamin D3 receptor (Homo sapiens) (P11473 whole entry, looked up): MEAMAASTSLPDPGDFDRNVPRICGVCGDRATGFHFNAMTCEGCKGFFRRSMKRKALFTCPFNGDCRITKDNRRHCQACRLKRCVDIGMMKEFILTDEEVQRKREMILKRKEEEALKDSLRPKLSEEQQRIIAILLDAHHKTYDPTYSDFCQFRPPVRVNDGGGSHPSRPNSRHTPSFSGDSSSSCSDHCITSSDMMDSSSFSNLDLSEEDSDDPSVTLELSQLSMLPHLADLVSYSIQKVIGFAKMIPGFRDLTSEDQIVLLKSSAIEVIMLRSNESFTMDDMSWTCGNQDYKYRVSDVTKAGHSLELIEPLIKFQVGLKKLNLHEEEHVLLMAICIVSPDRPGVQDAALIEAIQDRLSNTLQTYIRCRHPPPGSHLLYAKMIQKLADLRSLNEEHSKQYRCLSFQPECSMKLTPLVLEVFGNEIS
Chain of Peroxisome proliferator-activated receptor delta (Homo sapiens) (Q03181 whole entry, looked up): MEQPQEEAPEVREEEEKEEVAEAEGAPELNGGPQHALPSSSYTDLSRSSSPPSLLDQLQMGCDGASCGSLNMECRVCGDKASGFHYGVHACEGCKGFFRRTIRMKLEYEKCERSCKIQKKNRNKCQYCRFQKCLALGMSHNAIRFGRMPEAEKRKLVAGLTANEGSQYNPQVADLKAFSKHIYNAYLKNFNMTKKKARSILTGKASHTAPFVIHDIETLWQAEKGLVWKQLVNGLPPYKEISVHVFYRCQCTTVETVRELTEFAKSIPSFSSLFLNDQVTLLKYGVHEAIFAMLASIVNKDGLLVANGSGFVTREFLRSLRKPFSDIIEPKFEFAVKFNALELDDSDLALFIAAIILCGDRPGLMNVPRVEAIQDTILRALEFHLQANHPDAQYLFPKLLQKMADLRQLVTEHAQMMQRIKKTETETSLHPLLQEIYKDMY

CC(C)O.CC(C)O.OCCN(CCO)CCO.OCCN(CCO)CCO.[Ti]
inactive: [1] | [2]

CCOC(=O)COc1cc(-c2nn(C)c(OC(F)F)c2Cl)c(F)cc1Cl
not listed: [8] | [9] | [10]
inactive: all other assays above

O=C(CBr)c1ccccc1
not listed: [3] | [6] | [7]
inactive: all other assays above

CCOP(=O)(OCC)Oc1ccc([N+](=O)[O-])cc1
not listed: [2] | [8] | [9]
inactive: all other assays above

Cc1ccc(N)cc1C
not listed: [2] | [8]
inactive: all other assays above

O=C(C(Cl)(Cl)Cl)C(Cl)(Cl)Cl
not listed: [3] | [5]
inactive: all other assays above

C(=NC1CCCCC1)=NC1CCCCC1
active: [9] 11 µM
inactive: [3] | [2] | [5] | [6] | [7]
inactive and 21.9 µM (active): [1]

N#Cc1ccc(Cl)cc1
not listed: [4] | [8] | [10]
inactive: all other assays above

O=C(Nc1ccccc1)Nc1ccnc(Cl)c1
inactive: [1] | [3] | [2] | [6]

CS/C(C)=N/OC(=O)N(C)SN(C)C(=O)O/N=C(\C)SC
not listed: [4] | [6] | [7]
inactive: all other assays above

CC(=O)CCC(C)=O
not listed: [4] | [8] | [10]
inactive: all other assays above

O=C1C(Cl)C(CCl)CN1c1cccc(C(F)(F)F)c1 (configuration not stated)
inactive: [1] | [3] | [2] | [4] | [5] | [6]

CCOc1nc(F)cc2nc(S(=O)(=O)Nc3c(Cl)cccc3Cl)nn12
inactive: [1] | [3] | [2] | [8] | [9] | [5]

NC(=O)CI
not listed: [4] | [8] | [10]
inactive: all other assays above

O=S(=O)(Cl)c1ccccc1
not listed: [4] | [9] | [10]
inactive: all other assays above

Nc1nc(=S)[nH][nH]1
not listed: [2] | [8] | [10]
inactive: all other assays above

Brc1ccc(Oc2ccccc2)cc1
inactive: [1] | [3] | [2] | [4] | [6] | [7]

N#C/C(N)=C(/N)C#N
not listed: [3] | [7]
inactive: all other assays above

CCCCc1c(C)nc(NCC)nc1OS(=O)(=O)N(C)C
not listed: [3] | [8] | [10]
inactive: all other assays above

COP(=S)(OC)Oc1cc(Cl)c(I)cc1Cl
inactive: [1] | [2] | [4] | [8] | [6]

O=NN1CCNCC1
inactive: [1] | [2] | [4] | [6] | [7]

COc1c(C(C)(C)C)cc([N+](=O)[O-])c(C)c1[N+](=O)[O-]
not listed: [3] | [8] | [10]
inactive: all other assays above

O=C(O)COc1ccc(Cl)cc1
inactive: [1] | [2] | [4] | [9] | [5] | [6]

O=C(O)C(F)(F)C(F)(F)C(F)(F)C(F)(F)C(F)(F)C(F)(F)C(F)(F)C(F)(F)C(F)(F)C(F)(F)F
not listed: [3] | [4]
inactive: all other assays above

O=C(CCl)c1ccc(Cl)cc1Cl
active: [1] 18.8 µM
inactive: [8]
inactive and 29.8 µM (active): [2]

CCCCNP(N)(N)=S
not listed: [3] | [5] | [9]
inactive: all other assays above

IC(I)=C(I)I
active: [1] 9.77 µM | [2] 12.3 µM | [4] 15.5 µM | [9] 12.3 µM

C=CC(=O)OC
inactive: [1] | [2] | [8] | [9] | [6]

N#CCC#N
inactive: [1] | [2] | [4] | [9] | [5] | [6]

CCc1ccc(C(=O)NN(C(=O)c2cc(C)cc(C)c2)C(C)(C)C)cc1
active: [8] 54.9 µM
not listed: [3] | [9] | [10]
inactive: all other assays above

[O-][Cl+]O
inactive: [1] | [2] | [4] | [9] | [6] | [7]

C[C@@H]1CC[C@H]2[C@@H](C)C(=O)O[C@@H]3O[C@@]4(C)CC[C@@H]1[C@]32OO4
inactive: [1] | [2] | [8] | [10] | [5] | [6]

CN(N=O)c1ccc([N+](=O)[O-])cc1
not listed: [3] | [4] | [9]
inactive: all other assays above
